# Compound activity from PubChem.
# These entries were drawn from the full list.
# CYP2C19 inhib: inhibitors of human CYP2C19; CYP2C19 Supersomes, luciferin-H EGE luminescence, 30 min; inhibition, % at 5 µM; AID 778; P33261; 96,000 compounds, 21% hits;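 active = CYP2C19 inhibition above a set limit at 5 µM in the primary screen, cut at about 50% in these data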;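 note: plate controls were negative control wells for no effect and 2.5 mM tranylcypromine positive control for full effect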
# Target sequence (P33261 whole entry, looked up): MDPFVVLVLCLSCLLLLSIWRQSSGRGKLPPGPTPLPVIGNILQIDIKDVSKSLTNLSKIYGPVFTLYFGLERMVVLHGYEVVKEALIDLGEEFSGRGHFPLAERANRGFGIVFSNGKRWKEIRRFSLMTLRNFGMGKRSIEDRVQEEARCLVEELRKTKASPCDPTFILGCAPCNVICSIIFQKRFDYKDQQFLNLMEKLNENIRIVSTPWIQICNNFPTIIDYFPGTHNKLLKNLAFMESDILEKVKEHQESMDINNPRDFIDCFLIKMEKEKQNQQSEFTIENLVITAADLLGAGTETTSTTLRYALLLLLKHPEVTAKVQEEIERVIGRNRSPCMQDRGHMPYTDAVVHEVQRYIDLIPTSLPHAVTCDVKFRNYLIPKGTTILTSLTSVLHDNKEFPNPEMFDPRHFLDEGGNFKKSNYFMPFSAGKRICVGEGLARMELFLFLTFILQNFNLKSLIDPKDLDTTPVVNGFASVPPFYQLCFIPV
# CYP2C9 activ: CYP2C9 (human) activation. recombinant CYP2C9, luciferin-H conversion, luminescence; active compounds read high; factor 1 = untreated enzyme, 0 = blocked. activation factor at 5 µM. 96,000 compounds, 1.4% hits;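 active = activation factor of 2 or more for CYP2C9 at a 5 µM dose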;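 note: 0 = sulfaphenazole-blocked wells and 1 = vehicle-only wells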
# CYP2C19 act: increases human CYP2C19 enzyme activity | 96,000 tested, under 10 active | activation factor at 5 µM | P33261 | recombinant CYP2C19, luciferin-H EGE luminescence; active compounds read high; 0 = fully inhibited enzyme, 1 = untreated enzyme;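 active = activation factor of at least 2 at 5 µM in the primary screen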;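 note: 0 = wells with 2.5 mM tranylcypromine and 1 = vehicle-only wells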
# PostGolgi ctrl: inhibits growth of the yeast control strain | 98,000 compounds, 5% hits | inhibition, % at 10 µM | efflux-deficient yeast background strain, growth absorbance A615, 16 h
# CYP2C9 inh: inhibitors of human CYP2C9; CYP2C9 Supersomes, luciferin-H conversion, luminescence; inhibition, % at 5 µM; 96,000 compounds, 20% hits;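 active = blocking of liver enzyme CYP2C9 beyond about 50% at 5 µM, limit read from the data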
# PostGolgi yeast: growth inhibition of a yeast mutant, post-Golgi transport screen; post-Golgi transport phenotypic cell assay; 98,000 compounds, 0.9% hits; inhibition, % at 10 µM;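 note: yeast cells grown in 1536-well plates; yeast grown about 18 h at 30C before absorbance read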
# * marks the source's active call; other numbers are inactive results; nt = not tested or not shown. Cut-off read from the data, not from the text of the source, unless noted: active = inhibition above about 30%; inactive = the rest.
SMILES,CYP2C19 inhib,CYP2C9 activ,CYP2C19 act,PostGolgi ctrl,CYP2C9 inh,PostGolgi yeast
Cc1ccc(CONC(=O)/N=C/N(C)C)cc1,16,0.9,0.8,15,12,1
C=CCn1c(SCC(=O)Nc2cccc3ccccc23)nnc1-c1cnccn1,55*,0.6,0.4,-1,43,4
COc1cccc(C2CC(c3cccs3)Nc3ncnn32)c1 (stereo not given),32,1,0.7,-3,0,3
Cc1cc(NC(=O)CSc2ccccc2)no1,51*,0.6,0.5,22,38,-3
C/C(=N/NC(=O)c1ccoc1C)C12CC3CC(CC(C3)C1)C2,57*,0.9,0.4,16,12,8
Cn1nc(-c2ccc(Cl)cc2)c2cc(C(=O)N3CCN(c4ccccc4)CC3)sc21,38,0.2,0.6,7,84*,-4
Cc1cccc(-n2cnc(C(=O)N/N=C\c3ccc(Br)cc3)c2)n1,14,1.2,0.9,3,-24,-8
CCn1c(SCC(=O)Nc2cccc(NC(C)=O)c2)nnc1C(C)C,-13,1.2,1.1,8,-22,-3
CC1(C)CC2(CC(C)(C)NC(=O)N2)NC(=O)N1,-6,1,1.1,9,-4,9
CN(C)C(=O)CN(c1ccc(F)c(Cl)c1)S(C)(=O)=O,15,0.9,0.9,5,14,1
COC(=O)c1cc2oc(C)cc2n1CC(=O)Nc1ccc(C)c(C)c1,37,0.6,0.6,2,40,-10
O=C(NCc1cccnc1)NC1(C(F)(F)F)Oc2ccccc2O1,90*,0.8,0.1,7,25,-1
Cc1cc(C)c2c(CC(=O)NCc3ccco3)coc2c1,89*,1.6,0.1,8,-58,-5
CC(C)C1N(c2ccccc2)C(N)=C(C#N)C1(C#N)C#N (stereo not given),49,0.8,0.5,4,16,-2
O=C(CSCC(=O)N1CCOCC1)Nc1nc(-c2ccc3c(c2)OCO3)cs1,35,0.5,0.7,17,46,-3
Cc1c(/C=N/n2cnnc2)c2ccccc2n1CCOc1ccccc1,79*,0.5,0.2,29,45,-1
Nc1ncc(-c2ccccc2)n1CC1CCCO1 (stereo not given),1,1.1,1,1,-9,0
COc1ccc(NC(=O)CC(C)C)c(OC)c1,44,0.9,0.6,-8,6,-2
O=C(Nc1ccccc1)NC1(C(=O)N2CCN(c3ncccn3)CC2)CCCCC1,15,1.2,0.8,1,-16,4
O=C(O)c1ccc2c(c1)N(Cc1cccc(F)c1)C(=O)CS2,-17,1,1.2,-5,4,15
COCC(C)n1c(C)cc(C(=O)COC(=O)c2c(C)nn(-c3ccccc3)c2C)c1C (stereo not given),62*,0.6,0.4,16,41,8
C=C(C)CSC1=C(C#N)C(c2ccsc2)CC(=O)N1 (stereo not given),28,0.8,0.7,7,23,-2
O=C(N/N=C/c1ccc(Sc2ccccn2)o1)c1cc2ccccc2cc1O,98*,0.1,0,0,88*,-5
O=C(Nc1cccc2ccccc12)/C(=C/c1ccc([N+](=O)[O-])cc1)NC(=O)c1ccccc1,46,0.9,0.5,5,12,-5
CCCOc1ccc(C(=O)NCc2cccnc2)cc1,21,1,0.8,32*,0,6
O=C(NCC1CCCO1)c1csc2c1CCCC2 (stereo not given),0,1.5,1,10,-47,-3
COC(=O)c1[nH]c2ccccc2c1NS(=O)(=O)c1ccc(F)c(C)c1,93*,0.5,0.1,12,48,1
CN(c1ccc(C(=O)NCCSCc2ccccc2)cc1)S(=O)(=O)c1ccccc1,37,0.3,0.6,5,69*,0
N#Cc1c(NC(=O)CSc2nc3c(c(C(F)(F)F)n2)CCc2ccccc2-3)sc2c1CCCC2,-2,0.6,1,28,42,-1
